# Assay results: PubChem BioAssay (NCATS)
# Results filed as inconclusive are left out. A call without a number means that no potency is given here. Active and inactive are the calls of the source. Calls come from the whole dose curve; as a rule, active = well fitted inhibition curve with a large enough effect; inconclusive = small, poorly fitted or top-dose-only effect; inactive = flat fitted curve, though single readings scatter.
# How the values were obtained:
# Test in all cases: qHTS profiling for inhibitors of Plasmodium falciparum proliferation (AID 504749); note: nearly all actives have a fitted effect of over 60% in size
# CP217 = conditions: P. falciparum in erythrocytes, SYBR Green DNA, 72 h; series mostly up to 28.7 µM
# How it was run: (§1)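 In a 72 h erythrocytic culture (37 C, humidified, 5% CO2) at 2.5% hematocrit and 0.3% starting parasitemia, compounds were tested; SYBR Green I in detergent lysis buffer stained parasite DNA overnight.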
# CP238 = conditions: P. falciparum in erythrocytes, SYBR Green DNA, 72 h; series mostly up to 28.7 µM
# How it was run: as §1
# CP247 = conditions: P. falciparum in erythrocytes, SYBR Green DNA, 72 h; series mostly up to 28.7 µM
# How it was run: as §1
# CP250 = conditions: P. falciparum in erythrocytes, SYBR Green DNA, 72 h; series mostly up to 12.8 µM
# How it was run: as §1
# CP252 = conditions: P. falciparum in erythrocytes, SYBR Green DNA, 72 h; series mostly up to 12.8 µM
# How it was run: as §1
# CP256 = conditions: P. falciparum in erythrocytes, SYBR Green DNA, 72 h; series mostly up to 28.7 µM
# How it was run: as §1
# CP262 = conditions: P. falciparum in erythrocytes, SYBR Green DNA, 72 h; series mostly up to 28.7 µM
# How it was run: as §1
# CP268 = conditions: P. falciparum in erythrocytes, SYBR Green DNA, 72 h; series mostly up to 28.7 µM
# How it was run: as §1
# CP269 = conditions: P. falciparum in erythrocytes, SYBR Green DNA, 72 h; series mostly up to 28.7 µM
# How it was run: as §1
# CP286 = conditions: P. falciparum in erythrocytes, SYBR Green DNA, 72 h; series mostly up to 28.7 µM
# How it was run: as §1
# CP291 = conditions: P. falciparum in erythrocytes, SYBR Green DNA, 72 h; series mostly up to 28.7 µM
# How it was run: as §1
# CP297 = conditions: P. falciparum in erythrocytes, SYBR Green DNA, 72 h; series mostly up to 28.7 µM
# How it was run: as §1
# CP305 = conditions: P. falciparum in erythrocytes, SYBR Green DNA, 72 h; series mostly up to 28.7 µM
# How it was run: as §1
# CP315 = conditions: P. falciparum in erythrocytes, SYBR Green DNA, 72 h; series mostly up to 28.7 µM
# How it was run: as §1
# CP325 = conditions: P. falciparum in erythrocytes, SYBR Green DNA, 72 h; series mostly up to 28.7 µM
# How it was run: as §1
# CP329 = conditions: P. falciparum in erythrocytes, SYBR Green DNA, 72 h; series mostly up to 28.7 µM
# How it was run: as §1
# DIV17 = conditions: P. falciparum in erythrocytes, SYBR Green DNA, 72 h; series mostly up to 28.7 µM
# How it was run: as §1
# DIV30 = conditions: P. falciparum in erythrocytes, SYBR Green DNA, 72 h; series mostly up to 28.7 µM
# How it was run: as §1
# Dd2 = conditions: P. falciparum in erythrocytes, SYBR Green DNA, 72 h; series mostly up to 28.7 µM
# How it was run: as §1
# FAB9 = conditions: P. falciparum in erythrocytes, SYBR Green DNA, 72 h; series mostly up to 28.7 µM
# How it was run: as §1
# HB3 = conditions: P. falciparum in erythrocytes, SYBR Green DNA, 72 h; series mostly up to 28.7 µM
# How it was run: as §1
# ICS = conditions: P. falciparum in erythrocytes, SYBR Green DNA, 72 h; series mostly up to 28.7 µM
# How it was run: as §1
# JCK = conditions: P. falciparum in erythrocytes, SYBR Green DNA, 72 h; series mostly up to 28.7 µM
# How it was run: as §1
# N140 = conditions: P. falciparum in erythrocytes, SYBR Green DNA, 72 h; series mostly up to 28.7 µM
# How it was run: as §1
# P93_24 = conditions: P. falciparum in erythrocytes, SYBR Green DNA, 72 h; series mostly up to 28.7 µM
# How it was run: as §1
# P94_40 = conditions: P. falciparum in erythrocytes, SYBR Green DNA, 72 h; series mostly up to 28.7 µM
# How it was run: as §1
# PC15 = conditions: P. falciparum in erythrocytes, SYBR Green DNA, 72 h; series mostly up to 28.7 µM
# How it was run: as §1
# SC27B = conditions: P. falciparum in erythrocytes, SYBR Green DNA, 72 h; series mostly up to 28.7 µM
# How it was run: as §1
# TAB113 = conditions: P. falciparum in erythrocytes, SYBR Green DNA, 72 h; series mostly up to 28.7 µM
# How it was run: as §1
# W2 = conditions: P. falciparum in erythrocytes, SYBR Green DNA, 72 h; series mostly up to 12.8 µM
# How it was run: as §1
# Potency is the fitted concentration of half-maximal effect.
structure (smiles),measurement,setting,value
CC(=O)OC1C[C@H](O[C@@H]2C(O)C[C@H](O[C@@H]3C(O)C[C@@H](OC4CC[C@]5(C)C(CCC6C5CC(O)[C@@]5(C)C(C7=CC(=O)OC7)CC[C@@]65O)C4)OC3C)OC2C)O[C@H](C)[C@H]1O[C@H]1OC(CO)C(O)C(O)C1O (stereo not given in full),Potency,CP217,inactive
same,Potency,CP238,inactive
same,Potency,CP247,inactive
same,Potency,CP250,inactive
same,Potency,CP252,inactive
same,Potency,CP256,inactive
same,Potency,CP262,inactive
same,Potency,CP268,inactive
same,Potency,CP269,inactive
same,Potency,CP286,inactive
same,Potency,CP291,inactive
same,Potency,CP297,inactive
same,Potency,CP305,inactive
same,Potency,CP315,inactive
same,Potency,CP325,inactive
same,Potency,CP329,inactive
same,Potency,DIV17,13.5 µM (active)
same,Potency,DIV30,inactive
same,Potency,Dd2,inactive
same,Potency,FAB9,inactive
same,Potency,HB3,12.6 µM (active)
same,Potency,ICS,5.62 µM (active)
same,Potency,JCK,inactive
same,Potency,N140,inactive
same,Potency,P93_24,12.6 µM (active)
same,Potency,P94_40,inactive
same,Potency,PC15,5.01 µM (active)
same,Potency,SC27B,inactive
same,Potency,TAB113,inactive
same,Potency,W2,13.5 µM (active)
